High-throughput results deposited in PubChem by National Center for Advancing Translational Sciences (NCATS).
G9a inh = blocks human histone lysine methyltransferase G9a; Q96KQ7; actives 8.8% (n = 350,000); G9a H3K9 monomethylation, AlphaScreen, 2 h; AID 504332; Potency, µM (highest dose often 102 µM), for the others: top-dose activity, negative = inhibition, usual class: inhibitors; note: % is set by controls: 0 for no effect and ±100 for the full control effect; nearly all actives have a fitted effect of over 75% in size
Target sequence (Q96KQ7 913-1193 limits assumed): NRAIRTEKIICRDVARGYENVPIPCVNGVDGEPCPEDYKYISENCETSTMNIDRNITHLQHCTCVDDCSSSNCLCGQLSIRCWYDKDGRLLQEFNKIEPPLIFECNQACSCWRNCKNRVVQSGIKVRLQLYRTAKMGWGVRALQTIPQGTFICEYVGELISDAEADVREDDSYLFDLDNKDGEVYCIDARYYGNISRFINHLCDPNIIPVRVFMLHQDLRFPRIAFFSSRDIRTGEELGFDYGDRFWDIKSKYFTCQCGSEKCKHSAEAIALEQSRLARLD
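Chemiluminescent proximity detection of H3K9 monomethylation, read after 10 min bead incubation in the dark. Reaction: 20 nM G9a, 500 nM biotin-H3K9 peptide, 20 uM SAM cofactor, 2 h, room temperature, following 15 min enzyme-compound preincubation.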
BAZ2B inh = blocks human BAZ2B. Q9UIF8. AlphaScreen BAZ2B-H3K14Ac peptide displacement. Potency, µM (top dose mostly 114 µM), for inactives: at the highest dose activity change, negative = inhibition, usual class: inhibitors. actives 4.4% (n = 360,000). AID 504333; note: % is set by controls: 0 for no effect and ±100 for the full control effect; nearly all actives have a fitted effect of over 60% in size
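Inhibition is scored as reduced AlphaScreen emission. The BAZ2B/b-H3(5-23)K14Ac complex (50 nM each) in PBS pH 7.4, 0.01% Tween-20 meets compound (up to 110 uM) for 30 min at RT before bead addition.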
JMJD2A Tudor inh = blocks the human JMJD2A Tudor domain; O75164; AlphaScreen JMJD2A-Tudor / H3K4me3 peptide binding; Potency, µM (titrated, usually from 114 µM), without a hit: top-dose activity change, negative = inhibition, hits mostly inhibitors; actives 4.4% (n = 390,000); AID 504339; note: % is set by controls: 0 for no effect and ±100 for the full control effect; nearly all actives have a fitted effect of over 50% in size
Sfp PPTase inh = Sfp phosphopantetheinyl transferase inhibition; Q9F4F7; Biochemical Sfp PPTase activity, qHTS; Potency, µM, for inactives: largest response in the series, negative = inhibition, most hits filed as inhibitors; actives 3.5% (n = 310,000);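 note: the enzyme is Sfp with the accession as filed and its product quenches rhodamine fluorescence; 0% = enzyme reaction without inhibitor and -100% = no enzyme wells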
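Fluorescence-quenching assay: 15 nM Sfp-PPTase preincubated 15 min at room temperature with compound, then 5 uM rhodamine-CoA and 12.5 uM BHQ-2-labelled YbbR peptide added. Fluorescence (ex 525/em 598 nm) read at start and after 30 min; difference gives rate.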
L3MBTL1 inh = L3MBTL1 (human) inhibition. Q9Y468. AlphaScreen L3MBTL1–H3K9me1 peptide binding. Potency, µM (highest dose often 57.1 µM), for the others: at the top dose activity, negative = inhibition, actives largely listed as inhibitors. actives 0.66% (n = 230,000). AID 485360; note: % is set by controls: 0 for no effect and ±100 for the full control effect; nearly all actives have a fitted effect of over 60% in size
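AlphaScreen proximity signal between nickel-chelate acceptor and streptavidin donor beads (final 10 ug/mL) reports binding of 50 nM L3MBTL1 to 75 nM biotin-H3 K9me1 peptide; complex incubated with compounds 30 min at room temperature; cefsulodin titration as control.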
HP1b binding inh = inhibitors of HP1-beta chromodomain binding to methylated histone tails. AlphaScreen HP1-beta / biotin-H3K9me3 peptide binding. Potency, µM (doses to about 114 µM), for the others: top-dose activity change, negative = inhibition, hits mostly inhibitors. actives 0.56% (n = 390,000). AID 540317; note: nearly all actives have a fitted effect of over 70% in size
Target sequence (P83916 whole entry, looked up): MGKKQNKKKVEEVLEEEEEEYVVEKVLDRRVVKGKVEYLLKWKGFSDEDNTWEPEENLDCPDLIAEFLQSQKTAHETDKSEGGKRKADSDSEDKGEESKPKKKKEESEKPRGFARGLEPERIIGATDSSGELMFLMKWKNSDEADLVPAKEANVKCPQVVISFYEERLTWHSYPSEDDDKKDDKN
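Compound inhibition of the preformed complex between 50 nM HP1-beta and 50 nM biotinylated H3K9me3 peptide was read by AlphaScreen. Buffer was PBS pH 7.4 with 0.01% Tween-20. Incubations ran 30 min at room temperature, with 10 ug/mL donor/acceptor beads.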
* = called active by the depositor; ? = inconclusive; . = no result given; ! = a repeat was not active; [ ] = dose if it differs, or a comment. Compounds with a hit are over-represented: about 12% of the library has one in this group of screens. Calls come from the whole dose curve; as a rule, active = well fitted curve in the direction sought with a large enough effect; inconclusive = small, poorly fitted or top-dose-only effect, or another doubt; inactive = no such curve, though single readings can be large; an effect the other way counts as inactive or inconclusive. Potency is the fitted concentration of half-maximal effect.

SMILES	G9a inh	BAZ2B inh	JMJD2A Tudor inh	Sfp PPTase inh	L3MBTL1 inh	HP1b binding inh
CCCNC(=O)N1CCN(S(C)(=O)=O)CC1	40µM*	-11%	-7%[11.4 µM]	-7%	-1%	37%
COc1cc(/C=C(\C#N)c2nc3ccc(C)cc3[nH]2)c([N+](=O)[O-])cc1OC	.	-13%	-15%	-62%	-8%	2%
CC(C)NCC(O)c1cc(O)cc(O)c1 (stereo unspecified)	25µM*!	2%	-1%	17%	.	21%
N#C/C(=C\c1ccccc1)C(=O)Nc1nncs1	50µM*	-20%	2%	-6%	-13%	35%
CC(C)C(=O)Nc1ccc(C(=O)NNC(=S)NC(=O)c2ccccc2[N+](=O)[O-])cc1	32%[12.7 µM]	14%	-15%	11%	18%	31%
COc1cc(/C=N/NC(=O)c2ccc(Cn3cc([N+](=O)[O-])cn3)o2)cc(Br)c1O	8.9µM*	-28%	-11%[57.1 µM]	-6%	-7%	16%
Cc1ccc(Cl)cc1N1CCN(C(=O)Cn2c(-c3cccs3)cc3cc(F)ccc32)CC1	1%[59 µM]	-2%	-9%	.	.	35%
CC(=O)Oc1ccc(C(=O)NCCc2ccccc2)cc1	-6%	-4%	-6%	15%	-3%	32%
COc1ccc(-n2c(SCC(=O)N3CCC(C)CC3)nc3c([nH]c4ccccc43)c2=O)cc1	4%[59 µM]	6%	-2%	.	.	13%[57 µM]
CC1(C)CC(=O)C(CC2C(=O)CC(C)(C)CC2=O)C(=O)C1	22µM*	-3%	-9%	-14%	4%	28%
O=C(CN1CCCN(Cc2ccc(F)cc2)S1(=O)=O)NCc1ccccc1Cl	?	-2%	12%	.	.	38%
Cc1cc(NN)nc(NS(=O)(=O)c2ccccc2)n1	32µM*	14%	?	56µM*	-9%	8%
O=C(Nc1nnc(Cc2ccccc2)s1)C1CCN(C(=O)c2cccs2)CC1	.	.	-17%	.	.	12%
COc1ccc(C(=O)c2cnc3ccc(C)cc3c2S(=O)(=O)c2ccccc2)cc1	?	?	?	.	.	1%
O=S(=O)(c1cccc(Br)c1)N1CCN(c2nc(-c3cccs3)nc3ccccc23)CC1	.	.	-10%	.	.	13%
O=C(CCS(=O)(=O)Cc1ccccc1)N1CCN(Cc2ccccc2)CC1	50µM*	11%	-10%	12%	-5%	17%
O=C1[C@H]2CCC=C[C@H]2[C@H](c2cccc(Br)c2)N1Cc1ccccc1	15%	.	?	112µM*	-5%	35%
CC(C)(C)c1cc(NCCCn2ccnc2)n2ncc(-c3ccc(Cl)cc3)c2n1	.	?	-20%	-23%	19%	58%
CCCCc1nc2c(c3c1C[C@H](C)OC3)CN(C(=O)c1cc(I)ccc1F)CC2	.	.	.	12%	.	.
O=C1COc2ccc(C(=O)CSc3nnc(Cc4cccs4)n3-c3ccccc3)cc2N1	79µM*	2%	3%[57.1 µM]	-21%	.	18%
CN(C)C(=S)N=Nc1[nH]c2ccccc2c1O	7.9µM*	-35%	-25%	-19%	11%	8%
CCOc1ccc(Br)cc1S(=O)(=O)N1CCC(C(N)=O)CC1	-4%	-8%	-8%	13%	4%	15%
Cc1ccccc1NNC(=O)C(=O)NNc1ccccc1C	?	50µM*	18µM*	-17%	-6%	?
CN1C(=O)C(O)(CC(=O)/C=C/c2ccco2)c2ccccc21 (stereo unspecified)	?	-13%	-15%	25µM*	3%	59%
O=C(O)CSc1cc(C(=O)c2ccccc2O)cn2c(=O)c3c(-c4ccccc4)csc3nc12	?	.	56µM*	?	-10%	-14%[57 µM]
SMILES	G9a inh	BAZ2B inh	JMJD2A Tudor inh	Sfp PPTase inh	L3MBTL1 inh	HP1b binding inh
CCOc1cc(C(=O)OCC(=O)Nc2ncc(Cl)c(C)c2Cl)ccc1OCC(=O)N1CCOCC1	45µM*	4%	-13%	5%	0%	13%
COc1ccc(/C=N/n2cnc3c([nH]c4ccc(F)cc43)c2=O)cc1CN1CCCC1	40µM*	-1%	-8%	-1%	1%	?
O=S(=O)(c1ccccc1Br)N(Cc1ccccc1)Cc1ccco1	.	.	25%	-1%	.	51%
NC(C(=O)O)(c1ccc(P(=O)(O)O)cc1)C1CC1 (stereo unspecified)	29%[59 µM]	.	.	6%	.	.
COc1ccc(S(=O)(=O)Oc2c(OC)cc(C(=S)N3CCOCC3)cc2OC)cc1	22µM*	-23%	-29%	28µM*	-3%	-19%
Cc1ccc(NC(=O)CN(C)C2CCCCC2)cc1Cl	.	?	10µM*	-29%	42%	?
Cc1cc(Cl)ccc1NC(=O)CN1C(=O)COc2ccc(S(=O)(=O)Nc3ccccc3)cc21	?	-3%	-7%	.	.	36%
CC(=O)OCC1C2CC[C@H]3C(OCc4ccc(F)cc4C(F)(F)F)OC[C@]4(C)[C@H]3C2=C(CN4C(=O)OC(C)(C)C)[C@H](C)C1COC(C)=O (stereo partly specified)	.	.	.	38%	.	.
CC(=O)c1ccc(NC(=O)/C=C/c2ccc(C)o2)cc1	11µM*	?	50µM*	.	.	?
O=C(COc1ccccc1[N+](=O)[O-])N1CCC(Cc2ccccc2)CC1	?	.	-5%[11.4 µM]	-2%	.	-21%
CCCN1CCN(CCCNC(=S)Nc2ccc3nc(N4CCN(CC)CC4)cc(C)c3c2)CC1	35µM*	-8%	-1%	14%	.	4%
CN1CCN(c2ccc(NC(=O)c3cccc(OCc4ccccc4)c3)cc2)CC1	16µM*	?	?	-15%	-4%	-4%
CSc1ccccc1C(=O)Nc1cccc([N+](=O)[O-])c1	?	?	-31%	-16%	-15%	8%
CCN(CC)CCCN1C(=O)C(=O)/C(=C(/O)c2ccc3c(c2)OCCO3)C1c1ccco1 (stereo unspecified)	50µM*	-24%	-10%	3%	-1%	21%
O=C(C=C1CCN(c2ncc(C(F)(F)F)cc2Cl)CC1)NNC(=O)Nc1ccc(Cl)cc1	-4%	4%	-3%	6%	0%	21%
CCn1ccnc1CN(C)Cc1cn(-c2ccc(C)cc2)nc1-c1cccc(C)c1	32µM*	40µM*	?	?	-30%	?
CCCn1c(=O)c2ccccc2n2c(SCCOc3ccc(C)cc3)nnc12	?	7%	28µM*	?	-5%	45%
Cc1nn(C(=O)c2ccccc2)c(C)c1S(=O)(=O)N1CCCCCC1	3%[59 µM]	18%	10%	.	.	37%[57 µM]
O=C(CCNS(=O)(=O)c1ccc2c(c1)CCN2C(=O)C1CC1)Nc1ccc(Cl)cc1	-2%[59 µM]	-1%	-15%	.	.	18%[57 µM]
O=C(/C=C/C=C/c1ccccc1)c1ccco1	50µM*	?	-23%	?	-2%	-18%
Cc1cccc(OCCC(=O)OCC(=O)Nc2c(C)nn(-c3ccccc3)c2C)c1	35µM*	-3%	-7%	.	4%	27%
CCn1c(=O)c2cc(C(=O)NCCCN3CCN(c4ccc(F)cc4)CC3)sc2c2ccccc21	?	-34%	?	.	.	7%
